Measured values published in PMC7862700, “An all-to-all approach to the identification of sequence-specific readers for epigenetic DNA modifications on cytosine”.

What was measured:
Assay in all cases: DAPPL (digital affinity profiling via proximity ligation, sequencing); 10 mM Tris-HCl pH 7.5, 50 mM NaCl, 1 mM DTT, 4% glycerol, room temperature, 30 min; GST-TFs on glutathione beads, 16-mer random dsDNA library, 0.1% formaldehyde crosslink after washing; high values mean tight binding
Conditions in all cases: protein: recombinant; tags: N-terminal GST; dsDNA, one strand shown
ERF = molecular target: T1, ERF (Homo sapiens, UniProt P50548 1-548)
T1 sequence: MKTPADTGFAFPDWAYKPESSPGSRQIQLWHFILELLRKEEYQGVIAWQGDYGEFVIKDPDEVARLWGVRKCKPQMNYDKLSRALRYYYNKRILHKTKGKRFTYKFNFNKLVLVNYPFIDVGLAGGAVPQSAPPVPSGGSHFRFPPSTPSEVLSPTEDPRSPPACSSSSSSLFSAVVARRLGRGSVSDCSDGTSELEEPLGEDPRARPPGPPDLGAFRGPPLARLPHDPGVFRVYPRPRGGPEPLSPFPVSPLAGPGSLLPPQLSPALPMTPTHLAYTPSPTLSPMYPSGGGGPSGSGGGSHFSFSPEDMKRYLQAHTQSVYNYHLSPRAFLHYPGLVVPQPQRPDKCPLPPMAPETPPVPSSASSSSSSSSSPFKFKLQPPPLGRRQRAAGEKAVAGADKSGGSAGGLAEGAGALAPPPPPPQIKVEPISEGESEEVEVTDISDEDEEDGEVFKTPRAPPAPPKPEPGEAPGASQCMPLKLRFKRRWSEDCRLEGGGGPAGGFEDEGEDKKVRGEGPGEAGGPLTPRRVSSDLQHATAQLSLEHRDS
Procedure, shortened: (§1)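 Binding signal is each hexamer's read frequency for a factor divided by its frequency in the tag-only sample. The factors were GST-fused human transcription factors from yeast, captured on glutathione beads, DNA-barcoded and pooled with that sample. Pools were incubated with 200 nmole of a random double-stranded 16-mer DNA library in Tris/NaCl/DTT/glycerol buffer at room temperature for 30 min, then washed, crosslinked with 0.1% formaldehyde, proximity-ligated with BsaI/T4 ligase (1 h, 37 °C), PCR-amplified and sequenced on an Illumina NextSeq500.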

ETV3L = molecular target: T2, ETV3L (Homo sapiens, UniProt Q6ZN32 1-361)
T2 sequence: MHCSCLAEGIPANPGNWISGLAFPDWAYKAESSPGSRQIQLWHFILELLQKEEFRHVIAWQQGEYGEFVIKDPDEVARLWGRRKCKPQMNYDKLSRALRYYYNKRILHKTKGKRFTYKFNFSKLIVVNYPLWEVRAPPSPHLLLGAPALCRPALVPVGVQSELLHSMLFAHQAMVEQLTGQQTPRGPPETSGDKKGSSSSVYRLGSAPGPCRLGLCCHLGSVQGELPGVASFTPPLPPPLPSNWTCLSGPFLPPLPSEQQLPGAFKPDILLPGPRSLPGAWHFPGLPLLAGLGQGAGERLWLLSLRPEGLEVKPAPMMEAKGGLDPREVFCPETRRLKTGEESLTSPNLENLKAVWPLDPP
Procedure, shortened: as §1

ETS2 = molecular target: T3, ETS2 (Homo sapiens, UniProt P15036 1-469)
T3 sequence: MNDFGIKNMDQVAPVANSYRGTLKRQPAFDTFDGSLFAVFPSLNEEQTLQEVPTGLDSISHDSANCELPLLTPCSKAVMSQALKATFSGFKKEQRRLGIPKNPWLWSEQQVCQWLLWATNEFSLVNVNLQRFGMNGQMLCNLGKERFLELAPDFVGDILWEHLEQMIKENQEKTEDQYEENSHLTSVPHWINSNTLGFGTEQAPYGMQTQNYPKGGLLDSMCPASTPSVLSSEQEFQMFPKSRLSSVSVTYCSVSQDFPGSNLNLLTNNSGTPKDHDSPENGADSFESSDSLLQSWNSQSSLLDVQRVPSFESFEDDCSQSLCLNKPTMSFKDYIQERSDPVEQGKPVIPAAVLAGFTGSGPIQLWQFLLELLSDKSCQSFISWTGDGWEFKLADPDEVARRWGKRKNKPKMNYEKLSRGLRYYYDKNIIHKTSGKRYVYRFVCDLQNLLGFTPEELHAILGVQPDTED
Procedure, shortened: as §1

SPDEF = molecular target: T4, SPDEF (Homo sapiens, UniProt O95238 1-335)
T4 sequence: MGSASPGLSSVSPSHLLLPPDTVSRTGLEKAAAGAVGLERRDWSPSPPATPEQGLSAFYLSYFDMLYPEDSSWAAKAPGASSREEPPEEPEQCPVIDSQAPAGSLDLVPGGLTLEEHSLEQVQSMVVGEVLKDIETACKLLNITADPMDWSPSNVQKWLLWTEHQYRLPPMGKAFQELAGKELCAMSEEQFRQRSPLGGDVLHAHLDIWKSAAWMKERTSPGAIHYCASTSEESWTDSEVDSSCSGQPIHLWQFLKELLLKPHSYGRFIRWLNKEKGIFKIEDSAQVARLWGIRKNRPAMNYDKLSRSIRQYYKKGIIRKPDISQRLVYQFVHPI
Procedure, shortened: as §1

ETV7 = molecular target: T5, ETV7 (Homo sapiens, UniProt Q9Y603 1-341)
T5 sequence: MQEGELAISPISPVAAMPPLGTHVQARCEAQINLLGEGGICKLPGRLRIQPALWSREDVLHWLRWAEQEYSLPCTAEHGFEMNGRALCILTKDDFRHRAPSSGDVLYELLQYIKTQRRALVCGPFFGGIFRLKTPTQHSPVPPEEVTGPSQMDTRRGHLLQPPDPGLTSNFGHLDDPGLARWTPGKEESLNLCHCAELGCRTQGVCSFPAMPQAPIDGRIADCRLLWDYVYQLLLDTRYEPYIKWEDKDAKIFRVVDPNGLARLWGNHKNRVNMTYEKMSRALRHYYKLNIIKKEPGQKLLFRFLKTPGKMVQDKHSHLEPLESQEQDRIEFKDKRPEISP
Procedure, shortened: as §1

ELF5 = molecular target: T6, ELF5 (Homo sapiens, UniProt Q9UKW6-2 1-255)
T6 sequence: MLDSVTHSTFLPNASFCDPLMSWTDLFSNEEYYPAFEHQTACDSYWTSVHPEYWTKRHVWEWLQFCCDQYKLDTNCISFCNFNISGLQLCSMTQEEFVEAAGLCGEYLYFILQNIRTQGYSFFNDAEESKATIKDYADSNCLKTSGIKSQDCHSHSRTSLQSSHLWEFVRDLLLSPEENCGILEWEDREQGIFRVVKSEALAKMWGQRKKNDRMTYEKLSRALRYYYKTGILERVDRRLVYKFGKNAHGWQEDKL
Procedure, shortened: as §1

ETV3 = molecular target: T7, ETV3 (Homo sapiens, UniProt P41162-2 1-143)
T7 sequence: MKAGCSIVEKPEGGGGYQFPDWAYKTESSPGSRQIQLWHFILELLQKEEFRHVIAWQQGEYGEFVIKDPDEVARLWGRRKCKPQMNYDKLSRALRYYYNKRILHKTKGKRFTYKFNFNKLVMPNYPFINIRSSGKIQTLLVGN
Procedure, shortened: as §1

ETV6 = ETV6 (Homo sapiens, UniProt P41212 1-452)
ETV6, sequence (P41212 whole entry): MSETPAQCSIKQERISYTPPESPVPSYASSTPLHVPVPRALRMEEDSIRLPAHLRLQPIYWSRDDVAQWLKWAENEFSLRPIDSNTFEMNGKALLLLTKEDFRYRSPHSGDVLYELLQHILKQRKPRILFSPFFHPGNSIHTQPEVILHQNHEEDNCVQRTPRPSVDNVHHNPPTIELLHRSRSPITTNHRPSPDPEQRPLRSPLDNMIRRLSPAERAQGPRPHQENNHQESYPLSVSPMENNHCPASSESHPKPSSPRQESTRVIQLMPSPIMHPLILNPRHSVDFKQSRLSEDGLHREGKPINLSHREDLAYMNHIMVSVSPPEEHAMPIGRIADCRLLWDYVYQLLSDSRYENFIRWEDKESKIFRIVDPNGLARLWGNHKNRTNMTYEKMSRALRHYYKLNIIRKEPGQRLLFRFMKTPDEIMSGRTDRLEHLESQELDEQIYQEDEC
Procedure, shortened: as §1

Sequence: TTCTAG
- binding signal (ERF): 1.33 fold enrichment (6-mer frequency, TF over GST control)
- binding signal (ETV3L): 1.3 fold enrichment (6-mer frequency, TF over GST control)
- binding signal (ETS2): 1.34 fold enrichment (6-mer frequency, TF over GST control)
- binding signal (SPDEF): 1.17 fold enrichment (6-mer frequency, TF over GST control)
- binding signal (ETV7): 1.45 fold enrichment (6-mer frequency, TF over GST control)
- binding signal (ELF5): 1.2 fold enrichment (6-mer frequency, TF over GST control)
- binding signal (ETV3): 1.19 fold enrichment (6-mer frequency, TF over GST control)
- binding signal (ETV6): 1.16 fold enrichment (6-mer frequency, TF over GST control)

Sequence: AATTGT
- binding signal (ERF): 1.36 fold enrichment (6-mer frequency, TF over GST control)
- binding signal (ETV3L): 1.29 fold enrichment (6-mer frequency, TF over GST control)
- binding signal (ETS2): 1.31 fold enrichment (6-mer frequency, TF over GST control)
- binding signal (SPDEF): 1.21 fold enrichment (6-mer frequency, TF over GST control)
- binding signal (ETV7): 1.39 fold enrichment (6-mer frequency, TF over GST control)
- binding signal (ELF5): 1.35 fold enrichment (6-mer frequency, TF over GST control)
- binding signal (ETV3): 1.31 fold enrichment (6-mer frequency, TF over GST control)
- binding signal (ETV6): 1.26 fold enrichment (6-mer frequency, TF over GST control)

Sequence: TAACAT
- binding signal (ERF): 1.33 fold enrichment (6-mer frequency, TF over GST control)
- binding signal (ETV3L): 1.32 fold enrichment (6-mer frequency, TF over GST control)
- binding signal (ETS2): 1.28 fold enrichment (6-mer frequency, TF over GST control)
- binding signal (SPDEF): 1.34 fold enrichment (6-mer frequency, TF over GST control)
- binding signal (ETV7): 1.3 fold enrichment (6-mer frequency, TF over GST control)
- binding signal (ELF5): 1.35 fold enrichment (6-mer frequency, TF over GST control)
- binding signal (ETV3): 1.26 fold enrichment (6-mer frequency, TF over GST control)
- binding signal (ETV6): 1.4 fold enrichment (6-mer frequency, TF over GST control)

Sequence: ATACAA
- binding signal (ERF): 1.15 fold enrichment (6-mer frequency, TF over GST control)
- binding signal (ETV3L): 1.12 fold enrichment (6-mer frequency, TF over GST control)
- binding signal (ETS2): 1.19 fold enrichment (6-mer frequency, TF over GST control)
- binding signal (SPDEF): 1.14 fold enrichment (6-mer frequency, TF over GST control)
- binding signal (ETV7): 1.14 fold enrichment (6-mer frequency, TF over GST control)
- binding signal (ELF5): 1.08 fold enrichment (6-mer frequency, TF over GST control)
- binding signal (ETV3): 1.08 fold enrichment (6-mer frequency, TF over GST control)
- binding signal (ETV6): 1.12 fold enrichment (6-mer frequency, TF over GST control)

Sequence: TAAAGT
- binding signal (ERF): 1.09 fold enrichment (6-mer frequency, TF over GST control)
- binding signal (ETV3L): 1.29 fold enrichment (6-mer frequency, TF over GST control)
- binding signal (ETS2): 1.22 fold enrichment (6-mer frequency, TF over GST control)
- binding signal (SPDEF): 1.15 fold enrichment (6-mer frequency, TF over GST control)
- binding signal (ETV7): 1.25 fold enrichment (6-mer frequency, TF over GST control)
- binding signal (ELF5): 1.17 fold enrichment (6-mer frequency, TF over GST control)
- binding signal (ETV3): 1.18 fold enrichment (6-mer frequency, TF over GST control)
- binding signal (ETV6): 1.09 fold enrichment (6-mer frequency, TF over GST control)

Sequence: CCTTCT
- binding signal (ERF): 1.5 fold enrichment (6-mer frequency, TF over GST control)
- binding signal (ETV3L): 1.62 fold enrichment (6-mer frequency, TF over GST control)
- binding signal (ETS2): 1.53 fold enrichment (6-mer frequency, TF over GST control)
- binding signal (SPDEF): 1.84 fold enrichment (6-mer frequency, TF over GST control)
- binding signal (ETV7): 1.45 fold enrichment (6-mer frequency, TF over GST control)
- binding signal (ELF5): 1.86 fold enrichment (6-mer frequency, TF over GST control)
- binding signal (ETV3): 1.44 fold enrichment (6-mer frequency, TF over GST control)
- binding signal (ETV6): 1.58 fold enrichment (6-mer frequency, TF over GST control)

Sequence: GATATA
- binding signal (ERF): 1.15 fold enrichment (6-mer frequency, TF over GST control)
- binding signal (ETV3L): 1.18 fold enrichment (6-mer frequency, TF over GST control)
- binding signal (ETS2): 1.16 fold enrichment (6-mer frequency, TF over GST control)
- binding signal (SPDEF): 1.32 fold enrichment (6-mer frequency, TF over GST control)
- binding signal (ETV7): 1.1 fold enrichment (6-mer frequency, TF over GST control)
- binding signal (ELF5): 1.13 fold enrichment (6-mer frequency, TF over GST control)
- binding signal (ETV3): 1.09 fold enrichment (6-mer frequency, TF over GST control)
- binding signal (ETV6): 1.12 fold enrichment (6-mer frequency, TF over GST control)
